A selection: hits, their analogues and other compounds. The true share with any hit is near 2.6%.
IDE cell inh: human IDE inhibitors in live cells, primary screen, fluorescence polarization, HEK cells, FAbetaB substrate; Insulin-degrading enzyme (Homo sapiens), P14735; FAbetaB cleavage; inhibition, % at 5.59 µM; 0.41% of 320,000 active; AID 434962, 2010;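 active = percent inhibition above the average of all tested compounds plus 3 SD, set per screening campaign, cut at about 16% in these data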;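 also: IDE supplied by intact live HEK cells; FP after avidin binding of uncleaved biotin substrate so inhibition keeps polarization high; 0% = DMSO wells and 100% = 60 µM reference IDE inhibitor Ii1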
Target sequence (P14735 whole entry, looked up): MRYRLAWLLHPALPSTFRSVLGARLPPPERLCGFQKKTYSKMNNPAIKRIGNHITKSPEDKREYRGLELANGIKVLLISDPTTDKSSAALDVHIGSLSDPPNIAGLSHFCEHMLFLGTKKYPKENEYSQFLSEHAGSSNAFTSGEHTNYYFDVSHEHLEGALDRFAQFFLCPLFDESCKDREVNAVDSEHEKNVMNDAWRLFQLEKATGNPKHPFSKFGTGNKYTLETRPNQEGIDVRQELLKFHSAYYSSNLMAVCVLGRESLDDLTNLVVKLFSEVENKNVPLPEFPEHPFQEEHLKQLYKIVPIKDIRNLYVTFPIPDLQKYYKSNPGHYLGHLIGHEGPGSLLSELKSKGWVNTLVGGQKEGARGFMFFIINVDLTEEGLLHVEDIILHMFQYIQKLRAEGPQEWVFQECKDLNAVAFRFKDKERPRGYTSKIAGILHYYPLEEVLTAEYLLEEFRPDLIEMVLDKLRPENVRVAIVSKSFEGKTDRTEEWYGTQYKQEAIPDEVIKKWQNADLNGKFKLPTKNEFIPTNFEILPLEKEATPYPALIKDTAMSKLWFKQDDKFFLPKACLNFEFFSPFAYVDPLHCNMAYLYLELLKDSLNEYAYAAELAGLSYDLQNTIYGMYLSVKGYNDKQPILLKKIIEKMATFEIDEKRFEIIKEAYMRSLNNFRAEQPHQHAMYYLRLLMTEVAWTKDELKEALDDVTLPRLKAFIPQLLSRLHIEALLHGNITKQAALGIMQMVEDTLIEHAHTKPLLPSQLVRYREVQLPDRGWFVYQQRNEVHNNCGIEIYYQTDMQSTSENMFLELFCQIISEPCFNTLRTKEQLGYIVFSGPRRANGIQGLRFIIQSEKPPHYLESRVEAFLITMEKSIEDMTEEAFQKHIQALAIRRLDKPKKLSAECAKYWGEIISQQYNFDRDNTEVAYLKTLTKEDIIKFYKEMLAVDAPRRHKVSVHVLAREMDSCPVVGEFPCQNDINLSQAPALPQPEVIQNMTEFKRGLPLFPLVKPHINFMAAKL
IDE cell activ: human IDE activators in live cells, primary screen, fluorescence polarization, HEK cells, FAbeta-B substrate. FAbeta-B cleavage; 0% vehicle, 100% cell-free pure enzyme wells. activation, % at 5.96 µM. AID 493087, 2011. 0.073% of 340,000 active;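 active = activation above the mean of all tested compounds plus 3 SD, set per screening campaign, cut at about 17% in these data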
CRFR2-BP antag: antagonists of CRF-BP/CRF-R2 complex, primary screen, cell-based, HEK293, calcium dye fluorescence, uHTS. CRF-induced calcium fluorescence. inhibition, % at 11.8 µM. 0.59% of 350,000 active;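 active = inhibition of the ligand-induced calcium signal above about 50% at the single tested concentration, limit read from the data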
CRFBP-R2 agonist: agonists of CRF-BP/CRF-R2 complex, primary screen, cell-based, HEK293, calcium dye fluorescence, uHTS. CRF-binding protein / CRF receptor 2 complex (human). calcium dye fluorescence (FLIPR); percent of saturating CRF peptide response. activation, % at 13.2 µM. 0.46% of 350,000 active;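 active = activation of at least 50%, plus an integration ratio under a set limit after plate pattern correction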;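 also: plate controls were neutral control wells without compound for no effect and CRF at EC100 for full effect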
Myeloid diff MLP: induction of myeloid progenitor differentiation, primary screen, cell-based, flow cytometry, MLPCN library; 1% of 360,000 active; calls only at 10 µM; AID 624256, 2012; ER-HoxA9 myeloid progenitors, lysozyme-GFP differentiation;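 active = normalized GFP-positive differentiation at or above the plate's own cutoff, the solvent-only control mean plus 3 SD; inconclusive = no clear call, values can overlap the other calls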;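 also: cells exposed to compound for four days before flow analysis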
TPT1 inhibitor: Candida albicans TPT1 enzyme inhibitors, primary screen, biochemical, fluorescence polarization; 0.81% of 300,000 active; inhibition, % at 5 µM; recombinant caTPT1, FP RNA substrate dephosphorylation;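 active = inhibition above the mean of all tested compounds plus 3 SD, set per screening campaign, cut at about 24% in these data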;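 also: plate controls were DMSO alone for no effect and ferristatin control at 100 nM for full effect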
* hit, by the source's call; i = inactive; ? = inconclusive; . = not tested or not shown; + = active, no number.

SMILES | IDE cell inh | IDE cell activ | CRFR2-BP antag | CRFBP-R2 agonist | Myeloid diff MLP | TPT1 inhibitor
CS(=O)(=O)c1ccc(C(=O)Nc2cc(-c3ccccc3)nn2-c2ccccc2)cc1 | 3 | 4 | 1 | -3 | i | 1
COc1ccc(-c2csc3nc(C(C)C)oc(=O)c23)cc1OC | -5 | 1 | -9 | 0 | i | -1
COc1c2c(c(OC)c3ccccc13)[C@@]1(OC2)O[C@H](CCO)C[C@H](O)[C@H]1O | . | . | 101* | 1 | i | .
C#CCOc1ccc(/C=C2\SC(=S)N(Cc3cccnc3)C2=O)cc1 | -1 | 3 | 17 | 0 | i | -3
O=C1CCN(CCc2ccccc2)CCN1CCSc1ccccc1 | -2 | 2 | -9 | 0 | i | -2
O=C(CN1CCCc2ccccc21)NC(=O)NCc1ccccc1 | 1 | 2 | -12 | 1 | i | 0
O=C(NCCc1ccccn1)c1c(-c2ccsc2)sc2ccccc12 | -2 | -2 | -11 | -8 | + | .
Cc1ccc([C@H]2C(C(=O)O)=CC[C@@H](c3ccc(Cl)cc3)N2S(=O)(=O)c2ccc(C)cc2)cc1 | 5 | -1 | 66* | 6 | i | .
CCc1ccc2nc3sc(C(=O)N4CCc5ccccc54)c(N)c3cc2c1 | 0 | . | . | . | . | 1
N#Cc1ccc(N[C@@H]2CCN3C(=O)c4ccccc4[C@@H]3C[C@H]2O)cc1 | . | 2 | -3 | -5 | + | .
O=C(NCCc1cccc(F)c1)/C(=C/c1cccnc1)NC(=O)c1ccccc1 | 0 | 1 | 0 | -1 | i | 0
COC(=O)C(NC(=O)c1cccnc1Cl)C(C)C (centres undefined) | 3 | 4 | -4 | 0 | i | 3
N#Cc1ccc(CSC2=NCCN2)cc1 | -1 | 1 | 104* | -1 | i | 0
O=C(CCN1CCCC1=O)NC1CCCc2c1cnn2-c1ccccc1F (centres undefined) | 10 | -2 | 54* | 21 | i | 1
COc1ccc(NCc2cc(=O)oc3cc(NC(C)=O)ccc23)cc1 | 8 | 3 | 15 | -2 | i | 2
Cn1c(=O)c(C#N)c(-c2ccc(F)cc2)c2cc(C(=O)c3cc(Cl)cc(Cl)c3O)cnc21 | -6 | -1 | 53* | 31 | i | -1
Cc1cccc(C)c1-n1nnnc1C(c1ccnc2ccccc12)N1CCCN(C(=O)OC(C)(C)C)CC1 (centres undefined) | . | . | . | . | i | .
COc1ccc(C=C(C#N)C(=O)c2ccccc2)cc1 | . | . | . | . | i | .
N#Cc1c(NC(=S)NC(=O)c2ccccc2)sc2c1CCN(CCc1ccccc1)C2 | 74* | . | . | . | . | 98*
CN(C)c1ccc(/C=C2\CCCCC2=O)cc1 | 5 | 4 | 2 | 3 | i | 8
Cc1ccc(Cn2c(SCC(=O)NCC3CCCO3)nc3ccsc3c2=O)cc1 (centres undefined) | 0 | 5 | 54* | 2 | i | -1
Cc1cccc(-n2ncc3c(NCc4ccccc4)ncnc32)c1 | 3 | -2 | -7 | 0 | + | -4
COc1ccc(N2C(=O)c3ccccc3C2=O)cc1 | 9 | 8 | 24 | -2 | i | -1
O=C(CCn1cccn1)Nc1ccc2c(c1)OCCO2 | 0 | 6 | -9 | 0 | i | -4
COc1ccccc1NC(=O)CSc1nnc(CNC(=O)c2ccco2)o1 | 4 | -3 | 66* | -2 | i | 5
SMILES | IDE cell inh | IDE cell activ | CRFR2-BP antag | CRFBP-R2 agonist | Myeloid diff MLP | TPT1 inhibitor
Fc1ccc(-n2c(-c3ccco3)nc3nc4ccccc4nc32)cc1 | 3 | 0 | 8 | 6 | + | 1
COC(=O)[C@@]1(Cc2ccc(OC)cc2)[C@H]2c3cc(C(=O)N4CCCC4)n(CCc4ccc(OC)c(Br)c4)c3C[C@H]2CN1C(=O)c1ccccc1 | . | . | . | . | i | .
CCSc1nc2ccccc2n1CC(=O)N1CCCCC1 | 3 | 5 | 86* | 2 | . | 3
COc1ccc(OC)c(NC(=O)CSc2ccc(-c3cccnc3)nn2)c1 | 0 | 1 | 1 | 0 | i | -1
CC(C)CNC(=S)N1CCN(c2nc(-c3ccc(Cl)cc3)cs2)CC1 | 13 | -17 | 9 | 2 | i | -3
O=C1OC(c2ccccc2)(c2ccc3cc(O)ccc3c2)c2ccccc21 (centres undefined) | . | 0 | 5 | 1 | + | .
Cn1ccc(C(=O)Nc2sc3c(c2C(N)=O)CCCCC3)n1 | -4 | -2 | 78* | 0 | i | 2
COc1ccc(/C=C/c2ccc3ccccc3[n+]2C)cc1OC | 1 | -4 | -2 | 10 | + | 19
COc1cc2c3nnc(-c4ccc(F)cc4)c-3cn(Cc3ccc(F)cc3)c2cc1OC | 6 | -5 | -20 | 0 | i | 11
Cc1cc2nc(C)c3c(n2n1)CCC3 | -2 | 8 | -6 | 4 | i | -2
Cc1cccc(CSC(=N)N)c1 | -3 | 8 | 3 | -2 | i | 5
C/C(=N\NC(=O)c1ccc(NS(=O)(=O)c2cccs2)cc1)c1ccccc1 | 13 | 0 | 58* | -1 | i | -1
O=C1C(F)=CC(COC(c2ccccc2)(c2ccccc2)c2ccccc2)OC1n1cc(F)c(=O)[nH]c1=O (centres undefined) | . | 4 | -45 | 55* | . | .
CC(OC(=O)CCc1nc2ccccc2c(=O)[nH]1)C(=O)c1ccc(Br)cc1 (centres undefined) | 3 | 7 | -19 | 0 | i | -1
CCOC(=O)CNC(=O)CSc1nnc(NC(=O)c2ccc(S(=O)(=O)N3CCOCC3)cc2)s1 | 5 | -2 | -6 | 1 | i | 0
Cc1cccc(NC(=O)CS(=O)(=O)c2cn(C)c3ccccc23)c1C | 4 | -2 | 7 | 1 | + | 2
Cc1cccc(CN2C(=O)/C(=C\c3ccc(C(=O)NCCN4CCOCC4)cc3)Sc3ccccc32)c1 | -3 | 0 | -16 | 3 | i | 3
C(=C/c1nccc2c1[nH]c1ccccc12)/c1ccc2c(c1)OCO2 | . | -13 | -43 | 11 | + | .
O=C(COC(=O)c1ccc(Br)o1)Nc1cccc(S(=O)(=O)N2CCCCCC2)c1 | -1 | 2 | -10 | 2 | i | -2
O=C(Cn1cnnn1)OCC(=O)c1ccc(Cl)s1 | -3 | 5 | 1 | 2 | + | 4
CCOC(=O)C1=C(Cc2ccc(F)cc2)C(=O)c2ccccc2C1=O | 11 | -50 | -39 | 20 | + | -7
CCN(CC)c1ccc(C(=O)O)cc1 | 6 | -2 | -3 | 2 | i | 4
Cc1cc(N2CCCC2)ccc1/C=N/n1cnnc1 | 2 | 1 | 9 | 0 | + | 3
CC(C)n1c(O)c(N=NC(=O)C2COc3ccccc3O2)c2ccccc21 (centres undefined) | 1 | -1 | 68* | -6 | i | 1

Screening data as filed in PubChem.
